Several values for one entry are separate records, joined by “and”; a condition that tells them apart may be missing. Equal values may be shown once. Hit rate of the full screen: of about 5,500 compounds, about 2,000 (36%) were called active. Not shown: some 18% with an inconclusive outcome. Rule as the data show it: active = normalized growth mostly below about 0.91 (no sharp cut-off); inconclusive = no clear call, values can overlap the other calls; inactive = mostly above about 0.92. Some of the results follow.
Experiment: chemical genetic growth profiling, strain panel (AID 1159580);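 also: tested at 20 µM; growth read once vehicle control cultures reached saturation at 30 °C; 1 = growth at the plate median or of vehicle wells; lower values mean less growth of the strain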
Details: S. cerevisiae deletion strains, growth OD

Measured: normalized growth

Cc1nnc(NS(=O)(=O)c2ccc(N)cc2)s1
inactive: locus YAL021C, strain ccr4, stronger effect = lower value 0.982 | locus YAL026C, strain drs2, stronger effect = lower value 1.01 | locus YAL030W, strain snc1, stronger effect = lower value 0.986 | locus YBL061C, strain skt5, stronger effect = lower value 0.989 | locus YBR009C, strain hhf1, stronger effect = lower value 1.01 | locus YBR021W, strain FUR4, stronger effect = lower value 1.02 | locus YBR023C, strain chs3, stronger effect = lower value 1.02 | locus YBR171W, strain sec66, stronger effect = lower value 1 | locus YBR229C, strain ROT2, stronger effect = lower value 1 | locus YBR231C, strain swc5, stronger effect = lower value 0.99 | locus YBR279W, strain paf1, stronger effect = lower value 1 | locus YCL011C, strain gbp2, stronger effect = lower value 1.02 | locus YCL016C, strain dcc1, stronger effect = lower value 1 | locus YCL029C, strain bik1, stronger effect = lower value 0.992 | locus YCL061C, strain MRC1, stronger effect = lower value 1.01 | locus YCL069W, strain vba3, stronger effect = lower value 0.997 | locus YCR088W, strain abp1, stronger effect = lower value 1 | locus YDL005C, strain med2, stronger effect = lower value 1.02 | locus YDL035C, strain GPR1, stronger effect = lower value 1.02 | locus YDL040C, strain nat1, stronger effect = lower value 1.01 | locus YDL074C, strain BRE1, stronger effect = lower value 1.05 | locus YDL101C, strain DUN1, stronger effect = lower value 1 | locus YDL134C, strain PPH21, stronger effect = lower value 1.02 | locus YDL185W, strain tfp1, stronger effect = lower value 1 | locus YDL192W, strain arf1, stronger effect = lower value 1.01 | locus YDR001C, strain nth1, stronger effect = lower value 1.01 | locus YDR069C, strain doa4, stronger effect = lower value 0.992 | locus YDR101C, strain arx1, stronger effect = lower value 0.995 | locus YDR137W, strain rgp1, stronger effect = lower value 1.01 | locus YDR159W, strain sac3, stronger effect = lower value 0.979 | locus YDR162C, strain NBP2, stronger effect = lower value 1.03 | locus YDR195W, strain ref2 0.947 | locus YDR297W, strain sur2, stronger effect = lower value 1 | locus YDR318W, strain mcm21, stronger effect = lower value 1.02 | locus YDR334W, strain swr1, stronger effect = lower value 0.987 | locus YDR335W, strain msn5, stronger effect = lower value 0.999 | locus YDR388W, stronger effect = lower value 0.993 | locus YDR392W, strain spt3, stronger effect = lower value 1.04 | locus YDR502C, strain sam2, stronger effect = lower value 1.02 | locus YEL003W, strain gim4, stronger effect = lower value 1 | locus YEL037C, strain rad23, stronger effect = lower value 0.972 | locus YEL061C, strain CIN8 (second series), stronger effect = lower value 1.01 | locus YEL061C, strain CIN8, stronger effect = lower value 1.01 | locus YER015W, strain faa2, stronger effect = lower value 1 | locus YER016W, strain bim1, stronger effect = lower value 0.994 | locus YER110C, stronger effect = lower value 0.984 | locus YER111C, strain swi4, stronger effect = lower value 0.999 | locus YER155C, strain BEM2 (second series), stronger effect = lower value 0.99 | locus YER155C, strain BEM2, stronger effect = lower value 1 | locus YER167W, strain BCK2, stronger effect = lower value 1.01 | locus YFR010W, strain ubp6, stronger effect = lower value 1 | locus YGL078C, strain dbp3, stronger effect = lower value 1 | locus YGL086W, strain mad1, stronger effect = lower value 1 | locus YGL167C, strain pmr1, stronger effect = lower value 1 | locus YGL173C, strain kem1, stronger effect = lower value 0.985 | locus YGL227W, strain vid30, stronger effect = lower value 1.01 | locus YGL240W, strain doc1, stronger effect = lower value 1.02 | locus YGL248W, strain PDE1, stronger effect = lower value 1 | locus YGL253W, strain hxk2, stronger effect = lower value 1.01 | locus YGR135W, strain pre9, stronger effect = lower value 1 | locus YGR252W, strain gcn5, stronger effect = lower value 1.13 | locus YHR013C, strain ard1, stronger effect = lower value 0.998 | locus YHR027C, strain rpn1, stronger effect = lower value 1 | locus YHR030C, strain SLT2, stronger effect = lower value 1.01 and 0.969 | locus YHR079C, strain IRE1 (second series), stronger effect = lower value 0.96 | locus YHR079C, strain IRE1, stronger effect = lower value 0.971 | locus YHR094C, strain hxt1, stronger effect = lower value 0.981 | locus YHR129C, strain ARP1, stronger effect = lower value 1 | locus YHR142W, strain chs7, stronger effect = lower value 1.02 | locus YHR200W, strain rpn10, stronger effect = lower value 1.01 | locus YIL066C, strain RNR3, stronger effect = lower value 0.992 | locus YIL073C, strain SPO22, stronger effect = lower value 1.06 | locus YIL125W, strain kgd1, stronger effect = lower value 1.01 | locus YIR030C, strain dcg1, stronger effect = lower value 0.991 | locus YJL092W, strain hpr5, stronger effect = lower value 1 | locus YJL095W, strain BCK1 (second series), stronger effect = lower value 0.988 | locus YJL095W, strain BCK1, stronger effect = lower value 1.02 and 0.974 | locus YJL115W, strain asf1, stronger effect = lower value 1.01 | locus YJL129C, strain trk1, stronger effect = lower value 0.997 | locus YJL134W, strain LCB3, stronger effect = lower value 1.01 | locus YJL154C, strain vps35, stronger effect = lower value 1.01 | locus YJL164C, strain tpk1, stronger effect = lower value 1.01 | locus YJL166W, strain qcr8, stronger effect = lower value 1 | locus YJL168C, strain set2, stronger effect = lower value 0.988 | locus YJL187C, strain SWE1 (second series), stronger effect = lower value 1.01 | locus YJL187C, strain SWE1, stronger effect = lower value 1 | locus YJR043C, strain POL32, stronger effect = lower value 1.03 | locus YJR066W, strain TOR1, stronger effect = lower value 0.925 | locus YJR075W, strain HOC1, stronger effect = lower value 1.01

Source: PubChem BioAssay AID1159580 (chemical genetic matrix, 2015)
